Data published in PubChem BioAssay AID1347055 (National Center for Advancing Translational Sciences (NCATS), 2019).
The campaign covered roughly 54,000 compounds. About 120 (0.22%) were called active. Not shown: some 8% with an inconclusive outcome. Calls follow the shape of the dose curve; as a rule, active = well fitted inhibition curve with a large enough effect; inconclusive = small, poorly fitted or top-dose-only effect, or effect the other way; inactive = flat fitted curve, though single readings scatter. The sample as a whole holds a higher share of actives than the screen did.

biological target: Fumarate hydratase, mitochondrial (Homo sapiens) (UniProt P07954); assay: Identification of activators of human fumarate hydratase by quantitative high-throughput screening; details: FH coupled MDH/diaphorase resazurin fluorescence, 15 min; series mostly up to 79.9 µM; also: the screen sought activators but most active calls are inhibition curves; nearly all actives have a fitted effect of over 45% in size
Sequence (P07954 whole entry, looked up): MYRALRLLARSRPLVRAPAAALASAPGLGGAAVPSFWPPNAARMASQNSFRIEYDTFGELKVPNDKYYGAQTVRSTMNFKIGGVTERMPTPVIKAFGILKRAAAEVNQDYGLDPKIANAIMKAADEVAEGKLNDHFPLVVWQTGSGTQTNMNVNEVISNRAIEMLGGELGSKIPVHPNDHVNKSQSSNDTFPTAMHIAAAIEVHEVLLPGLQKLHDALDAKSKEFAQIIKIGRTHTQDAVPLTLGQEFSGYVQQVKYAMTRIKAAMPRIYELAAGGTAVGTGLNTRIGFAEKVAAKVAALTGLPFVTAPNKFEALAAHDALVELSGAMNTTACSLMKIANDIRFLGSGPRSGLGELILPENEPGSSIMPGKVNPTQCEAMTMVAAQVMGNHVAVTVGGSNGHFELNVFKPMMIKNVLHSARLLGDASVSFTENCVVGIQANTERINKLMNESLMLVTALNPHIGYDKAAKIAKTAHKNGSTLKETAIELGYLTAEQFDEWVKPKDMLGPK
Source text: Fumarate hydratase (FH) is a metabolic enzyme that is part of the Krebs-cycle, and reversibly catalyzes the hydration of fumarate to malate. Mutations of the FH gene have been associated with fumarate hydratase deficiency (FHD), hereditary leiomyomatosis, renal cell cancer (HLRCC), and other diseases. Currently there are no high-quality small molecule probes for studying human fumarate hydratase. To address this, we developed a quantitative high throughput screening (qHTS) FH assay and screened a total of 57,037 compounds in dose-response. While no inhibitors of FH were confirmed, a series of phenyl-pyrrolo-pyrimidine-diones (12 compounds) were identified as activators of human fumarate hydratase. […] The binding of two compounds from the series to human fumarate hydratase was confirmed by microscale thermophoresis. The low hit rate in this screening campaign confirmed that FH is a "tough target" to modulate, and the small molecule activators of human fumarate hydratase reported here may serve as a starting point for further optimization and development into cellular probes of human FH and potential drug candidates.
For primary high-throughput screen, 3 ul of FH solution (containing 13.33nM human fumarate hydratase, 13.33IU/ml malic dehydrogenase, 0.2mM NAD, 0.067mg/ml diaphorase and 0.067mM resazurin in the assay buffer (50 mM Tris pH 8.0, 5 mM MgCl2, 0.01% Brij 3) was dispensed into each well in a black solid bottom 1536-well assay plate (Greiner Bio-One) using a BioRAPTR FRD dispenser (Beckman Coulter, Brea, CA). A 1536-well pintool dispenser outfitted with 20 nl pins (Wako Automation, San Diego, CA) was used to transfer 20 nL of DMSO-solubilized compound (Cherrypick plates) to each 1536-well assay plate. Each compound was screened at five concentrations: 15 nM, 151 nM, 1.5 uM, 15.4 uM, 76.9 uM. Following compound transfer, plates were incubated in room temperature for 10 minutes. 1 uL of substrate solution containing fumaric acid (160 uM) was dispensed via BioRAPTR FRD to initiate the reaction. Plates were immediately transferred to a ViewLux microplate imager (PerkinElmer, Waltham, MA), and any resulting resorufin fluorescence was measured (exitation/emission, 525/598 nm) at 0 and 15 minutes. The exposure time is 1 second. Fluorescence from each well was normalized using enzyme-free and DMSO-treated control wells on each plate, and changes in fluorescence (delta RFU) were calculated using the difference in fluorescent signal for each well at 15 minutes versus 0 minutes.
% is scaled to controls: 0 for no effect and ±100 for the full control effect.

Activity change, negative = inhibition, inactive:
CCOc1cc(C(=O)NCCc2csc3nc(-c4ccc(C)cc4)nn23)cc(OCC)c1OCC
CCC1OC(=O)C(C)CC(C)C(=O)/C(C)=C/C(C)C(=O)/C=C/C1(C)O (stereo not drawn)
Cc1cc(C)c(NC(=O)c2cc3sc(Cl)cc3n2C)c(C)c1
C=C1[C@@H](C)[C@H]2[C@H](Cc3c[nH]c4ccccc34)NC(=O)[C@]23C(=O)/C=C/C(=O)[C@H](O)/C(C)=C\[C@@H](C)C/C=C/[C@H]3[C@@H]1O
CC(=O)c1cnc2ccc(-c3cc(Cl)c(O)c(Cl)c3)nc2c1NC1CCC(CN(C)C)CC1 (stereo not drawn) -1.45% [at 0.673 µM]
CCOc1ccc(CNC(=O)c2cc(-c3ccc(Cl)s3)nc3ccccc23)cc1
Cc1cc(NC(=O)CC(C)C)cc(-c2nc3ncccc3o2)c1O
CC(C)C1=CC2C(CC[C@]2(C)O)[C@](C)(O)CC1 (stereo partly drawn)
CC1(C)C(=O)N2c3ccccc3C(O)(CC(C(=O)O)n3cnc4ccccc4c3=O)C2N1O (stereo not drawn)
CC(O)COc1ccccc1 (stereo not drawn)
COc1ccc(NC(=O)CCN2CCN(CCO)CC2)cc1
CCc1cc2c(cc(C(=O)OC)n2Cc2nc(-c3ccc(C)cc3)oc2C)s1
CCc1ccc(CN(Cc2ccco2)C(=O)c2ccccc2Cl)cc1
CCOC(=O)c1[nH]c(C)c(CCC(=O)N2CCN(c3ccccc3)CC2)c1C
Cc1ccc(S(=O)(=O)N2CCC(C(=O)Nc3cc(C)ccc3C)CC2)cc1
C[C@H]1COCCN1c1cc(C2(S(=O)(=O)C3CC3)CC2)nc(-c2ccc(NC(=S)NCCO)cc2)n1
CC1=C(C)C(=O)OC(C(C)C2CCC3C4CC=C5CC(OC6OC(COC7OC(CO)C(O)C(O)C7O)C(O)C(O)C6O)CC(O)C5(C)C4CCC23C)C1 (stereo not drawn) -4.36% [at 20.6 µM]
Nc1nc2c(ncn2[C@@H]2O[C@@H]3COP(=O)(O)O[C@H]3[C@H]2O)c(=O)[nH]1
Cc1cc2nn(-c3ccc(Cl)cc3)nc2cc1NC(=O)C(C)C
O=S(=O)(c1ccc(Cl)cc1)c1nnn2c1nc(NC1CCCC1)c1sccc12
CCC(COC)n1nnc2c(Nc3ccc(OC)cc3C)nc(C)cc21 (stereo not drawn)
CC(C)CC(=O)O[C@@H]1O[C@H](CO)[C@@H](O[C@H]2O[C@H](C)[C@@H](N[C@H]3C=C(CO)[C@@H](O[C@H]4O[C@H](CO)[C@@H](O[C@H]5O[C@H](CO)[C@@H](O[C@H]6O[C@H](CO)[C@@H](O)[C@H](O)[C@H]6O)[C@H](O)[C@H]5O)[C@H](O)[C@H]4O)[C@H](O)[C@H]3O)[C@H](O)[C@H]2O)[C@H](O)[C@H]1O
CCCN(C(=O)Cn1ncc2c([nH]c3ccc(C)cc32)c1=O)c1ccccc1C
C/C=C(/COC(=O)/C(C)=C/C)C(=O)OC/C=C/c1ccc(OC)cc1
CC(=O)O[C@@H]1c2c3c(cc(O)c2C(=O)O[C@@H]1C)O[C@@]1(C)[C@@H](O)C[C@H]2C(C)(C)C(=O)C=C[C@]2(C)[C@@H]1C3
Clc1ccc(CSc2nncn3c2cc2occc23)cc1
CC(=O)/C=C/C1C(C)CC(O[C@@H]2O[C@H](CO)[C@@H](O)[C@H](O)[C@H]2O)CC1(C)C (stereo partly drawn)
CCOc1cc(/C=C(\C#N)C(=O)Nc2ccccc2C)ccc1OCc1cc(=O)n2nc(CC)sc2n1
O=C(Cn1c(=O)n(Cc2cccs2)c(=O)c2cccnc21)Nc1ccc(F)cc1
CC(O)/C=C/C1(O)C2(C)COC1(C)CC(O)C2 (stereo not drawn)
CCOc1ccc(CCNC(=O)CN(c2ccc(C)cc2)S(=O)(=O)N(C)C)cc1OCC
CC(CCC1(O)OC2CC3C4CC=C5C[C@@H](O[C@@H]6O[C@H](CO)[C@@H](O[C@@H]7O[C@@H](C)[C@H](O)[C@@H](O)[C@H]7O)[C@H](O)[C@H]6O[C@@H]6O[C@@H](C)[C@H](O)[C@@H](O)[C@H]6O)CC[C@]5(C)C4CC[C@]3(C)[C@@]2(O)[C@@H]1C)CO[C@@H]1O[C@H](CO)[C@@H](O)[C@H](O)[C@H]1O (stereo partly drawn)
COc1ccccc1-c1c[nH]c2ncc(-c3cncc(C(=O)N(C)C)c3)cc12
CC1CC2C3CCC4=CC(=O)C=C[C@]4(C)[C@@]3(F)[C@@H](O)C[C@]2(C)[C@@]1(O)C(=O)CO (stereo partly drawn)
Cc1c(O)cc2c(c1O)COC1(O)CCCOC21 (stereo not drawn)
C/C1=C\CC(C)(C)/C=C/C/C(C(=O)O)=C/CC1
Fc1ccc(-c2nc(-c3ccccc3F)[nH]c2-c2ccncc2)cc1
N#CSc1cc(SC#N)c(N)nc1N
CC(CNC(=O)c1nnc(Cc2cccc(F)c2)o1)c1ccccc1 (stereo not drawn)
C[C@@H]1C[C@@H](O)[C@@]23CO[C@]2(CO)C[C@@H](O)CC3[C@@]12CC(c1ccoc1)OC2=O (stereo partly drawn)
CN1CCCC1Cc1c[nH]c2ccc(CCS(=O)(=O)c3ccccc3)cc12 (stereo not drawn)
COc1ccc(Cc2nc3ccc(C(=O)NCc4ccccc4Cl)cc3o2)cc1
Cc1nc2nc(NCc3cccc(Br)c3)[nH]n2c(=O)c1Cc1ccccc1
CCOc1ccc(/C=C(\C#N)c2nc3ccccc3c(=O)[nH]2)cc1OC
CC(=O)O[C@@H]1CC2C(C)(C)C(=O)C=C[C@]2(C)C2CC[C@]3(C)C(=CC(=O)[C@@H]3c3ccoc3)[C@@]21C (stereo partly drawn)
CC1(O)CC(O)C2(O)C=COC(O[C@@H]3O[C@H](CO)[C@@H](O)[C@H](O)[C@H]3O)C12 (stereo partly drawn)
O=C(C1CCCN(S(=O)(=O)c2cccc3nonc23)C1)N1CCN(c2ccccc2F)CC1 (stereo not drawn)
CCOc1ccc(S(=O)(=O)N2CCCCCC2)c2ccccc12
CC(=O)N1c2ccc(S(=O)(=O)N3CCCCCC3)cc2CC1C(=O)NCc1ccccc1C (stereo not drawn)
CC/C(=C(/CC)c1ccc(O)c(CN(CC)CC)c1)c1ccc(O)c(CN(CC)CC)c1
COC(=O)c1[nH]c(=O)c2ccccc2c1-c1ccc[nH]1
COc1ccc(OC)c(CNC(=O)c2c3c(nc4ccccc24)C(=O)N(C2CCCCC2)C3)c1
O=C(Nc1ccc2nc(SCC(=O)N3CCCc4ccccc43)sc2c1)c1ccc(F)cc1
